The panel holds about 79,000 compounds, 15% with a hit somewhere; the sample as a whole holds those more often. Rule as the data show it: active = growth inhibition above about 70%; inactive = the rest. Where a SMILES comes first, the peptide text is derived from it. [ ]: non-standard residue; d: D form. ξ: configuration not given here. ξF = NC(Cc1ccccc1)C(=O)O
Tests used:
[1] = NCI Yeast Anticancer Drug Screen. Data for the rad50 strain (AID 155);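 also: 0% = growth of vehicle-only cultures of the same strain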; conditions: S. cerevisiae rad50 strain growth inhibition; at 50.0 µM; stronger effect = higher value
Procedure, shortened: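 Genetically altered yeast (DNA repair pathway); compound treatment; growth inhibition vs vehicle ctrl.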

[2] = NCI Yeast Anticancer Drug Screen. Data for the mec2-1 strain (AID 157); conditions: S. cerevisiae mec2-1 strain, at 50.0 µM, stronger effect = higher value
Procedure, shortened: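 Mutant yeast (mec2-1) grown with compound; growth inhibition relative to vehicle control reported.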

[3] = NCI Yeast Anticancer Drug Screen. Data for the sgs1 mgt1 strain (AID 161);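 also: 0% = growth of cultures given vehicle only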; conditions: S. cerevisiae sgs1 mgt1 strain, at 50.0 µM, stronger effect = higher value
Procedure, shortened: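 Yeast cells carrying a defined DNA-repair defect were exposed to test compounds. Growth inhibition was measured relative to vehicle-treated controls.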

[4] = NCI Yeast Anticancer Drug Screen. Data for the cln2 rad14 strain (AID 165);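 also: 0% = growth equal to vehicle treated cultures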; conditions: S. cerevisiae cln2 rad14 strain, at 50.0 µM, stronger effect = higher value
Procedure, shortened: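 Readout is yeast growth inhibition versus vehicle-treated controls, using a strain with cln2 and rad14 alterations exposed to compound.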

[5] = NCI Yeast Anticancer Drug Screen. Data for the bub3 strain (AID 167); conditions: S. cerevisiae bub3 mutant strain, at 50.0 µM, stronger effect = higher value
Procedure, shortened: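 Yeast carrying a defined mutation is treated with each compound, and growth is compared with that of vehicle-exposed cells to give inhibition.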

[6] = NCI Yeast Anticancer Drug Screen. Data for the mlh1 rad18 strain (AID 175); conditions: S. cerevisiae mlh1 rad18 strain growth inhibition; at 50.0 µM; stronger effect = higher value
Procedure, shortened: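 Genetically defined yeast (DNA repair-deficient) exposed to compounds; growth inhibition determined relative to vehicle.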

Measured: growth inhibition

COC(=O)C(CC(=O)C=[N+]=[N-])NC(=O)C(Cl)Cl (stereo unspecified)
inactive: [1] -2.4% | [2] -8.9% | [3] -4.7% | [4] -15.9% | [5] 9.3% | [6] -8.95%

CC(=O)OCCOC1c2ccccc2-c2ccccc21
inactive: [1] 7.1% | [2] -2.75% | [3] 18.2% | [4] 18.6% | [5] 25.3% | [6] 13.8%

COc1ccc(C(=O)/C=C/c2ccc(OCCCCCCCCCCOc3ccc(/C=C/C(=O)c4ccc(OC)cc4)cc3)cc2)cc1
inactive: [1] -14.2% | [2] -14.8% | [3] -17% | [4] -15.2% | [5] -30.4% | [6] -17.4%

COc1cc2c(cc1O)CN1Cc3cc(O)c(OC)cc3C2C1
inactive: [1] -4.95% | [2] 2.35% | [3] -9.1% | [4] -20.9% | [5] -10% | [6] 13.3%

C=CCc1oc(C)nc1CCCC
inactive: [1] 0.2% | [2] -0.1% | [3] 16.7% | [4] 27.4% | [5] 5.85% | [6] 23.3%

Cc1cn(C2CC(O)C(O)C(C)O2)c(=O)[nH]c1=O (stereo unspecified)
inactive: [1] 22.2% | [2] 6.15% | [3] 24.6% | [4] 5.8% | [5] 12.2% | [6] 25.4%

NC(Cc1ccccc1)C(=O)NCC(=O)O (stereo unspecified) (H-[ξF]-Gly-OH)
inactive: [1] -7.45% | [2] 8.65% | [3] -6.35% | [4] -26.4% | [5] -11.7% | [6] -12.3%

CC(Br)C(=O)Nc1ccc(C(=O)O)c(O)c1 (stereo unspecified)
inactive: [1] 3.85% | [2] -32.8% | [3] -18.8% | [4] 20.9% | [5] -7.5% | [6] 2.95%

CCCCOC(=O)C(C)O (stereo unspecified)
inactive: [1] 41.1% | [2] 16.3% | [3] 21.6% | [4] 19.3% | [5] 0.05% | [6] 24.9%

Cc1nc(C(N)=S)sc1C(=O)CC(=O)C(=O)Nc1cccc(Cl)c1C
inactive: [1] 1.2% | [2] -2.4% | [3] -10.2% | [4] -6.65% | [5] -0.4% | [6] -53.4%

CN(Cc1ccccc1)C(=O)/C=C/c1ccccc1
inactive: [1] 9.8% | [2] 22.1% | [3] 26.4% | [4] 2.85% | [5] 27.2% | [6] 14.8%

CC(=O)CC(=O)NCc1ccncc1
inactive: [1] -5.85% | [2] 8.1% | [3] 12.1% | [4] -44.3% | [5] 26.9% | [6] -1.9%

CCN(CC)CCN(CC)CC(=O)Nc1ccccc1Cl
inactive: [1] -14.9% | [2] -29.9% | [3] -1.65% | [4] 4.35% | [5] -3.6% | [6] -14.2%

C=C(C)c1nc(N)nc(-c2cccc(-c3nc(N)nc(C(=C)C)n3)c2)n1
inactive: [1] -8.2% | [2] -8.35% | [3] 0.2% | [4] -67.6% | [5] -11% | [6] -0.8%

N#Cc1c2ccccc2cc2c1ccc1ccccc12
inactive: [1] 6.95% | [2] 17.1% | [3] 15.8% | [4] -4.45% | [5] 11.9% | [6] 17.1%

Cc1cc(C)c2c(c1)CC(C)(C)C(=O)OC2=O
inactive: [1] -16.2% | [2] -23.9% | [3] -9.65% | [4] 2.4% | [5] -10.3% | [6] -11.2%

N#C/C(=C\c1cc(F)cc(F)c1)c1ccccn1
inactive: [1] 9.7% | [2] -0.95% | [3] 0.65% | [4] 3.25% | [5] 3.2% | [6] 30.2%

CC(C)(Oc1ccccc1)C(=O)Sc1c(-c2ccccc2)c(=O)n(-c2ccccc2)c(=S)n1-c1ccccc1
inactive: [1] 13.2% | [2] -14.8% | [3] -15.3% | [4] -5.4% | [5] -13.2% | [6] -6.95%

CCOC(=O)c1nc(SC)sc1NC(=O)c1ccccc1[N+](=O)[O-]
inactive: [1] 21.2% | [2] -4.6% | [3] -8.75% | [4] 11.6% | [5] 3% | [6] -2.65%

O=C(O)C1C2CC(C(Br)C2Br)C1C(=O)O (stereo unspecified)
inactive: [1] -6.55% | [2] 0.75% | [3] -21.7% | [4] 9.9% | [5] -5.85% | [6] -12.2%

CCCC(=O)NC(Nc1ccc(S(=O)(=O)Nc2nc(C)cc(C)n2)cc1)(C(F)(F)F)C(F)(F)F
inactive: [1] -21.6% | [2] -37.9% | [3] -21.1% | [4] 13.2% | [5] -3.7% | [6] -21.4%

From PubChem BioAssay (NCI)
